High-throughput results (PubChem)
Shown are actives, neighbours in structure and some others; about 12% of the full set was active somewhere.
HP1b chromo inh = blocks HP1-beta chromodomain binding to methylated histone tails. P83916. AlphaScreen HP1-beta / biotin-H3K9me3 peptide binding. Potency, µM (doses to about 114 µM), hits mostly inhibitors. 0.56% of 390,000 active; also: nearly all actives have a fitted effect of over 70% in size
Target sequence (P83916 whole entry, looked up): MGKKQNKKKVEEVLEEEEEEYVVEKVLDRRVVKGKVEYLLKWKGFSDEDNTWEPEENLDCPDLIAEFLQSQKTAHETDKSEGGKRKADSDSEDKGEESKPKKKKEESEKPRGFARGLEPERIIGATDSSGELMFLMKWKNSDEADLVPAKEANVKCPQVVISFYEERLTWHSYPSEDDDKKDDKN
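HP1-beta protein (50 nM final) preincubated 30 min at room temperature with biotinylated H3(1-18)K9me3 peptide (50 nM) in PBS pH 7.4, 0.01% Tween-20, then compound added for 30 min. AlphaScreen streptavidin donor/nickel chelate acceptor beads (10 ug/mL final), 30 min dark, luminescence read.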
G9a inh = blocks human histone lysine methyltransferase G9a; Q96KQ7; 8.8% of 350,000 active; Potency, µM (doses to about 102 µM), hits mostly inhibitors; G9a H3K9 monomethylation, AlphaScreen, 2 h; also: nearly all actives have a fitted effect of over 75% in size
Target sequence (Q96KQ7 913-1193 limits assumed): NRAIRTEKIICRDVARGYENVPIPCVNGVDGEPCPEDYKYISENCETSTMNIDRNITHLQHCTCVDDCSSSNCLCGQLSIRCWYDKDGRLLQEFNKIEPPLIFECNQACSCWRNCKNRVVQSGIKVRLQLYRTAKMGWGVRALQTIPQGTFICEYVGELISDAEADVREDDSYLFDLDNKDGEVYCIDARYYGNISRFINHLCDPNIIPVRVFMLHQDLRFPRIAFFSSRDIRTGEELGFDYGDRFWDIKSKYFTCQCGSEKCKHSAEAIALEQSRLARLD
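Methyltransferase reactions run at room temperature for 2 h (20 nM enzyme, 500 nM biotin-H3K9 peptide, 20 uM SAM) after a 15 min compound preincubation; product detected by AlphaScreen beads and anti-H3K9me1 antibody.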
JMJD2A Tudor inh = inhibitors of human JMJD2A Tudor domain. AlphaScreen JMJD2A-Tudor / H3K4me3 peptide binding. 4.4% of 390,000 active. O75164. AID 504339. Potency, µM (titrated, usually from 114 µM), hits mostly inhibitors; also: nearly all actives have a fitted effect of over 50% in size
TDP1 inh = TDP1 (human) enzyme inhibition; Q9NUW8; recombinant TDP1, AlphaScreen DNA substrate cleavage; Potency, µM (doses to about 130 µM), usual class: inhibitors; 0.28% of 350,000 active; AID 485290; also: nearly all actives have a fitted effect of over 40% in size
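Signal: AlphaScreen proximity between streptavidin donor and anti-FITC acceptor beads on intact substrate. Reaction: Tdp1 1 nM, substrate 15 nM final, 5 min RT after 15 min compound preincubation.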
Sfp inh = blocks B. subtilis Sfp PPTase activity. 3.5% of 310,000 active. Biochemical Sfp PPTase activity, qHTS. Q9F4F7. AID 1490. Potency, µM, most hits filed as inhibitors;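 also: the enzyme is Sfp with the accession as filed and its product quenches rhodamine fluorescence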
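Step 1, compound plus 15 nM Sfp-PPTase, 15 min, room temperature. Step 2, add rhodamine-CoA (5 uM) and BHQ-2-YbbR (12.5 uM). Step 3, read 525/598 nm fluorescence at 0 and 30 min.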
BAZ2B block = inhibitors of human BAZ2B bromodomain | Q9UIF8 | AlphaScreen BAZ2B-H3K14Ac peptide displacement | Potency, µM (doses to about 114 µM), actives largely listed as inhibitors | 4.4% of 360,000 active; also: nearly all actives have a fitted effect of over 60% in size
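In this displacement format the biotinylated H3(5-23) peptide acetylated at Lys14 serves as ligand at 50 nM, with BAZ2B at 50 nM in PBS pH 7.4 containing 0.01% Tween-20. Donor and acceptor beads are 10 ug/mL final.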
Hits are given with their value; - = inactive; ? = inconclusive; . = no result given; ! = not active in a repeat; [ ] = remark or other dose. Calls follow the shape of the dose curve; as a rule, active = well fitted curve in the direction sought with a large enough effect; inconclusive = small, poorly fitted or top-dose-only effect, or another doubt; inactive = no such curve, though single readings can be large; an effect the other way counts as inactive or inconclusive.

SMILES	HP1b chromo inh	G9a inh	JMJD2A Tudor inh	TDP1 inh	Sfp inh	BAZ2B block
COC(=O)N1C(C)=Cc2ccccc2C1C/C(C)=C/C(C)=O (stereo not given)	.	.	.	-	-	.
N#C/C(=C\c1cccs1)C(=O)NCc1ccccc1	-	-	40µM	-	-	-
Cc1n[nH]c(=O)n1-c1cccc(C(F)(F)F)c1	-	-	-	-	-	-
O=C(COC(=O)CCc1nc2ccccc2s1)Nc1ccc(S(=O)(=O)N2CCOCC2)cc1	-	56µM	-	-	-	-
CCOC(=O)C1OC1C(=O)N[C@@H](CC(C)C)C(=O)NCCC(C)C (stereo not given in full)	.	.	.	-	-	.
O=C(Nc1ccccc1C(=O)OCc1cc(=O)n2nc(C3CC3)sc2n1)c1ccc(Cl)cc1	-	-[12.7 µM]	-	-	.	-
O=C(NC1CCCCCC1)C1c2ccccc2C(=O)N1C1CC1 (stereo not given)	-	8.91µM	-	-	-	-
COc1ccc(-n2c(=O)c(CCc3ccccc3)nc3cnc(N(C)C)nc32)cc1	.	-[12.7 µM]	.	.	-	.
O=C(CCN1CCOCC1)c1ccc(Br)cc1	-	.	-	-	-	-
Cc1ccc(NC(=O)CCCc2ccccc2)c([N+](=O)[O-])c1	?	3.16µM	?	.	-	?
Fc1ccc(OCCn2cnc(Cl)c2Cl)cc1	-	-	-	-	-	-
CC(=O)Nc1nnc(-c2ccccn2)o1	-	28µM	?	-	?	?
CCN(CC)c1nn2c(=O)c(C(=O)NCc3ccc(F)cc3)cnc2s1	-	-	-	-	.	-
O=C(Nc1ccc2oc(-c3cccc4ccccc34)nc2c1)c1ncn[nH]1	-	-	-	-	-	-
O=C1[C@@H]2Cc3c([nH]c4ccccc34)[C@@H](c3ccccc3)N2C(=O)[C@@H]2Cc3c([nH]c4ccccc34)[C@@H](c3ccccc3)N12	.	14.1µM	.	-	?	?
S=c1[nH]nc(-c2ccco2)n1/N=C/c1ccccc1Cl	-	1.41µM	31.6µM	-	?	-
C=CCNc1nc(Nc2cc(Cl)ccc2OC)nc(OC)n1	-	-	-	.	-	-
S=c1[nH]nc(-c2cc(-c3ccccc3)n[nH]2)n1/N=C/c1c(Cl)cccc1Cl	-	4µM	45µM	.	40µM	79µM
O=C(c1ccccc1)c1coc2c1C(=O)c1ccccc1C2=O	?	45µM	-	-	?	32µM
CCc1c(C)sc(NC(=O)c2noc(C)c2[N+](=O)[O-])c1C#N	-	39.8µM	-	-	50.1µM	-
COc1cccc(C2C=C(c3ccc(Br)s3)Nc3ncnn32)c1OC (stereo not given)	-	28µM	-	-	?	?
COc1ccccc1/C=c1\sc2nc(-c3ccccc3OC)nn2c1=O	-	.	-	-	-	-
CCCCC[C@H](O)/C=C\[C@@H]1[C@H](O)CC(=O)[C@@H]1CCCCCCC(=O)O	.	-[21.5 µM]	.	-	-	.
COCCNC(=O)CCC(=O)NNc1nc2ccccc2c2nc(C)nn12	-	-	79µM	-	-	-
N#CC(C#N)=Cc1cc2ccccc2nc1N1CCCCC1	-	?	?	-	-	40µM
SMILES	HP1b chromo inh	G9a inh	JMJD2A Tudor inh	TDP1 inh	Sfp inh	BAZ2B block
Cc1nc2ccccc2n1Cc1n[nH]c(=S)n1-c1ccc(Cl)cc1	-	?	-	-	-	-
Cc1cccc(C(=O)NC2=NC(c3ccc(Cl)cc3)CC(=O)N2)c1 (stereo not given)	-	-	-	-	.	-
Cc1cc(C(=O)N/N=C/c2cccc([N+](=O)[O-])c2)c(C)n1-c1ccccc1	-	-	-	-	-	-
Cc1cc(C)c(NC(=O)C(C)n2nnc3sc(-c4ccccc4)cc3c2=O)c(C)c1 (stereo not given)	-	10µM	?	-	.	?
Cc1ccc(O)c(CNc2cccc(C)n2)c1	-	.	-	.	-	-
COc1ccc(-c2coc3cc(O)cc(O)c3c2=O)cc1	-	-	-	-	50µM!	-
O=c1[nH]c2cc3c(cc2cc1C(c1nnnn1Cc1ccccc1)N1CCN2CCCC2C1)OCCO3 (stereo not given)	-	?	-	-	-	-
O=C(CCS(=O)(=O)c1ccccc1Cl)NCc1ccc(F)cc1	-	50µM	-	-	-	-
CCOC(=O)/C(=N\Nc1cc(C(F)(F)F)ccc1Cl)N(CC)CC	-	3.5µM	-	-	-	?
Cc1ccc2nc3c(cc(C(=O)NCC4CCCO4)c(=N)n3CCCOC(C)C)c(=O)n2c1 (stereo not given)	-	56µM	?	-	-	-
N#Cc1ccc(C(=O)Nc2nnc(-c3ccccn3)o2)cc1	-	50µM	?	-	-	8.9µM
COc1ccc(-c2ccc(=O)n(CC(=O)Nc3ccc(C)cc3C)n2)cc1	-	-	-	-	.	-
CC(=O)C1=C(O)C(=O)N(c2ccc(Br)cc2)C1c1ccc(Br)cc1 (stereo not given)	-	50.1µM	-	-	-	?
Cn1cccc1Cc1nnc(SCC(=O)NCc2ccco2)n1-c1ccc(F)cc1	-	?	?	-	-	?
COc1ccc(Br)cc1S(=O)(=O)N1CCN(S(=O)(=O)c2ccc3c(c2)OCCO3)CC1	.	.	-	.	.	.
Cc1ccc(S(=O)(=O)N2CCC(C(=O)Nc3ccc(N4CCOCC4)cc3)CC2)cc1C	-	16µM	-	-	.	-
COc1ccc(CC(=O)Nc2nccs2)cc1S(=O)(=O)N1CCOCC1	-	.	-	-	.	.
Cc1cc2nc(N(Cc3cccnc3)C(=O)c3ccc(Cl)s3)sc2cc1C	-	-	-	-	.	-
O=C(CSc1nnc(CCc2ccccc2)n1-c1ccc(Cl)cc1)c1ccccc1	-	11µM	-	-	-	-
O=C(O)COc1ccccc1/C=C1\SC(=Nc2ccc(F)cc2)N(c2ccc(F)cc2)C1=O	-	?	-	-	?	79µM
O=C(Nc1cccc(Br)c1)C1CCCC1	-	.	-	.	.	.
CC(C)CCNC(=O)C(NS(=O)(=O)c1ccc2c(c1)c(=O)n(C)c(=O)n2C)c1ccccc1 (stereo not given)	-	8.9µM	-	-	-	-
O=C(On1c(-c2ccccc2)nc2ccccc2c1=O)c1ccco1	-	?	89.1µM	-	-	-
Cc1ccc(N2N=C(c3ccc(F)cc3)CC2c2ccco2)cc1 (stereo not given)	-	?	-	.	?	-
CCOC(=O)c1c(NC(=O)CSc2nc(-c3ccccc3)cc(C(F)(F)F)n2)sc(C)c1C	-	6.3µM	-	-	.	-
CC1=C/C(=N\Nc2ccccc2[N+](=O)[O-])CC(C)(C)C1	7.1µM	3.5µM	7.9µM	-	-	2.8µM
COc1cc(/C=C2\SC(=S)N(CCC(=O)N3CCCCC3)C2=O)cc(OC)c1OC	?	?	?	-[0.0935 µM]	-	?
COc1cc(C(=O)N2CCN(S(=O)(=O)c3cccs3)CC2)cc(OC)c1C	-	4.5µM	79µM	-	-	50µM
S=C1NC(c2ccccc2)N2C(=S)NC(c3ccccc3)N12 (stereo not given)	32µM	?	13µM	-	56µM	79µM
